ERa SRC1 inh: ERα–SRC-1 coactivator interaction inhibitors, primary screen, biochemical, TR-FRET, ERα LBD, estradiol-bound. Estrogen receptor (Homo sapiens), P03372. 86,000 tested, 1.7% active. TR-FRET ER-alpha LBD / SRC-1 peptide. inhibition, % at 25.6 µM; in the data active means inhibition above about 50%;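 further: 0% = receptor plus peptide control and 100% = peptide only without receptor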
ERb SRC1 inh: inhibitors of ERβ-SRC1 coactivator interaction, primary screen, biochemical, TR-FRET, ERβ LBD, SRC-1 peptide. Estrogen receptor beta (Homo sapiens), Q92731. TR-FRET ER-beta LBD / SRC1-Cy5 peptide binding; receptor agonist-loaded with 1 µM estradiol. inhibition, % at 25.6 µM. 86,000 tested, 1.3% active;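 active means compounds whose percent inhibition of the receptor-coactivator binding signal exceeds about 50% in the single-dose screen, limit read from the data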;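 further: 0% = receptor plus peptide wells without compound and 100% = peptide-only wells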
Target sequence (Q92731 whole entry, looked up, the tested form may be a part): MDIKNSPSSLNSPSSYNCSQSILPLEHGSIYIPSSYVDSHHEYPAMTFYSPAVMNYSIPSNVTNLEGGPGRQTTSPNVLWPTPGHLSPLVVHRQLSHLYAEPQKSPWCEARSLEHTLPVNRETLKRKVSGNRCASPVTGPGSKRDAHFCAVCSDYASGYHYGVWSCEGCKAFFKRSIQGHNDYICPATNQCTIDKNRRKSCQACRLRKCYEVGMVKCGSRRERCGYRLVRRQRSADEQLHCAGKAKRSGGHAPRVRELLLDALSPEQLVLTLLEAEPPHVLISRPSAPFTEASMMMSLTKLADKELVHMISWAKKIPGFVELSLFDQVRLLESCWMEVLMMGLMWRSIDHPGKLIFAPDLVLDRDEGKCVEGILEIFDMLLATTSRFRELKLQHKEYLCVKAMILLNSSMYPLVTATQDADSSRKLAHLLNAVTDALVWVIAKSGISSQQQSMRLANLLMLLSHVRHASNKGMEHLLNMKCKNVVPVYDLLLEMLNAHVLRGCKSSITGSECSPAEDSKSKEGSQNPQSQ
Smad3 inh: Smad3/FoxH1 peptide binding inhibitors, primary screen, biochemical, TR-FRET | Mothers against decapentaplegic homolog 3 (Homo sapiens), P84022 | TR-FRET Smad3/Dy647-FoxH1 peptide binding, europium anti-His | inhibition, % at 25 µM | 88,000 tested, 0.29% active | AID 630, 2007;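 active means compounds that reduce the energy-transfer binding signal between the protein and its labelled peptide by more than half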;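 further: 0% = Smad3 plus labelled peptide maximal FRET and 100% = peptide-only background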
ERa coact pot: enhancers of ERα–SRC-1 coactivator binding, primary screen, biochemical, TR-FRET, ERα LBD, low estradiol. 86,000 tested, 1.3% active. coactivator binding (% of control), % at 25.6 µM. Estrogen receptor (Homo sapiens), P03372. TR-FRET ERalpha-LBD/SRC-Cy5 coactivator binding, 2 h; 100 = basal binding, no effect; in the data active means activity above about 200%;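 further: binding measured in presence of low estradiol as agonist stimulus; 0% = peptide alone without receptor and 100% = receptor with peptide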
Active calls of the source: *; x = no result given; [ ] = dose if it differs, or a comment. This is a sample that favours compounds with a hit; in the whole collection about 3.7% have one here.

SMILES	ERa SRC1 inh	ERb SRC1 inh	Smad3 inh	ERa coact pot
O=C(O)CCC(=O)c1ccc(Cl)cc1	x	x	7.7	x
CCc1nnc(NC(=O)CSc2nnc(-c3ccc(S(=O)(=O)N4CCCC4)cc3)n2CC)s1	16.1	53.6*[fluorescence artefact?]	-6.3	86.9
COc1ccccc1OC(C)C(=O)Nc1nc(-c2ccc(S(=O)(=O)N3CCOCC3)cc2)cs1 (stereo unspecified)	0.9	7.6	-1.8	263.4*[fluorescence artefact?]
C[N+](C)(N)Cc1nc(-c2ccc(Cl)cc2)no1	x	x	5.5	x
COC(=O)c1ccc2c(=O)n(CCCCCC(=O)NCc3ccc4c(c3)OCO4)c(=O)[nH]c2c1	88.2*	43.1	2.1	77.7
CC1CCCN(CC(O)CN)C1 (stereo unspecified)	-7.5	-10.4	3.6	114.0
Cc1occc1-c1nnc(SCC(=O)Nc2nc3ccccc3s2)o1	-5.9	19.4	8.0	102.8
CCC(=O)N1CCN(c2ccc(NC(=O)COc3ccccc3Cl)cc2)CC1	-4.4	-9.5	-4.7	115.3
Cc1ccc(C(=O)NCC(=O)OCC(=O)c2c(N)n(C)c(=O)n(C)c2=O)s1	52.6*	50.0*	3.7	64.0
CN1C(=O)C2(N=c3ccccc3=N2)c2ccccc21	-3.5	91.1*[fluorescence artefact?]	0.8	141.8
COc1cc(/C=c2\sc3nc(-c4ccncc4)nn3c2=O)ccc1OC(C)=O	68.0*	44.6	83.8*[fluorescence artefact?]	59.0
Cc1ccc(OCC(=O)Nc2ccc(N3CCCC3)cc2)cc1C	98.7*[fluorescence artefact?]	81.6*[fluorescence artefact?]	10.5	-2.1
CC1=C(C)[N+](=O)C2(O)CCCCC2(C)N1[O-] (stereo unspecified)	-8.5	-2.8	-10.2	108.8
O=C1/C(=C\c2ccccc2)[C@@H](NC2CCCCC2)c2ccccc21	x	x	25.0	x
O=c1[nH]c2ccc(Cl)cc2c(-c2ccccc2)c1CN1CCOCC1	-0.4	0.3	9.2	86.8
c1ccc(-c2nc3c4ccccc4nc(N4CCN(c5ccccn5)CC4)n3n2)cc1	15.5	-1.1	-0.3	214.6*[fluorescence artefact?]
CCOC(=O)c1ccc(Nc2ncnc3c2cnn3C)cc1	-2.7	72.1*[fluorescence artefact?]	-6.5	110.8
Cc1nc(CSc2nnc3scc(-c4ccccc4)n23)cs1	4.3	-2.9	2.5	120.7
CN1CCN(C(=O)C(C(=O)c2ccc(F)cc2)n2ccccc2=O)CC1 (stereo unspecified)	4.2	-6.7	4.7	103.4
Cc1cc(C)c2nc(SC(C)C#N)cc(C)c2c1 (stereo unspecified)	-3.3	-10.5	3.0	178.8
CCc1nnc(NC(=O)[C@@H](NC(=O)c2cccc(S(=O)(=O)N3CCOCC3)c2)C(C)C)s1	1.8	-7.2	-2.3	104.9
COc1c(F)c(F)c(C(=O)Nc2ccc3oc(-c4ccncc4)nc3c2)c(F)c1F	23.7	18.8	-6.3	140.0
O=C(Nc1ccn(C2CC(OC(=O)c3ccccc3)C(CO)O2)c(=O)n1)c1ccccc1 (stereo unspecified)	-15.7	-9.4	-2.1	506.6*[fluorescence artefact?]
Cc1nccn1CCC(=O)O	6.3	6.8	-7.2	115.4
COc1ccccc1C(=O)Nc1ccc2oc(-c3ccc(F)cc3)nc2c1	29.2	24.7	-15.7	251.9*
SMILES	ERa SRC1 inh	ERb SRC1 inh	Smad3 inh	ERa coact pot
COc1ccccc1C(=O)Nc1nc(-c2ccc(S(=O)(=O)N3CCOCC3)cc2)cs1	1.2	3.3	4.9	398.9*[fluorescence artefact?]
COc1ccc2nc(NC(=O)CCc3nc(-c4ccccc4F)no3)sc2c1	33.6	48.0	-5.9	204.0*
O=C(NCc1ccco1)c1nn2c(C(F)(F)F)cc(-c3cccs3)nc2c1Br	59.2*	44.2	0.4	157.4
COc1ccc(Cn2nnnc2C(c2ccccc2OC)N2CCC(C(N)=O)CC2)cc1 (stereo unspecified)	-4.8	64.2*	5.3	99.6
Cc1nc(SCC(=O)Nc2ccccc2)c2oc3ccccc3c2n1	55.2*[fluorescence artefact?]	53.3*[fluorescence artefact?]	36.7	552.0*[fluorescence artefact?]
CC(=O)N1CCN(C2=Nc3cccc4cccc2c34)CC1	-9.1	-8.7	-1.1	104.7
c1ccc(Cn2c(CSc3nnnn3-c3ccccc3)nc3ccccc32)cc1	64.0*[fluorescence artefact?]	18.1	8.2	72.8
O=C(Nc1ccc2oc(-c3ccccc3)nc2c1)c1cccnc1	5.8	3.4	-5.9	118.7
Clc1ccc(Cl)c(SCCCN2CCNCC2)c1	x	x	4.5	x
CN(CC(=O)NC(=O)NCc1ccco1)Cc1nc2ccccc2c(=O)[nH]1	60.8*	43.1	13.0	71.2
Nc1ccn([C@H]2O[C@H](COC(=O)C34CC5CC(CC(C5)C3)C4)[C@@H](O)[C@@H]2O)c(=O)n1	x	x	-1.5	x
O=C(O)C[C@H](Cc1ccccc1)C(=O)O	x	x	-2.1	x
COC(=O)c1ccc(Cl)c(NC(=O)NC2CCCCC2)c1	43.7	26.6	4.6	244.2*[fluorescence artefact?]
O=C(COc1ccccc1)Nc1ccc2c(c1)nc1n2CCOC1	10.1	-6.0	10.4	125.5
CN(C)c1ccc(NC(=O)CCCc2ccccc2)cc1	-68.7	-10.3	2.7	116.0
O=C(CN(Cc1ccccc1Cl)C(=O)c1ccc(CN2CCOCC2)o1)NCC1CCCO1 (stereo unspecified)	-7.1	-16.7	1.1	109.4
O=C(O)CN(CCN(CC(=O)O)CC(=O)O)CC(=O)O.[Mn+2]	x	x	8.9	x
O=C(O)CC12C[C@@H]3C[C@@H](CC(O)(C3)C1)C2	x	x	1.6	x
Cn1c(SCC(=O)Nc2sccc2C#N)nnc1-c1ccccc1	53.4*	45.7	-6.3	28.9
OCCNc1ncnc2nc[nH]c12	x	x	13.3	x
CC1(C)Cc2ccccc2C(c2cc3ccccc3oc2=O)=N1	-1.0	0.7	14.3	98.0
Nc1cc(C(=O)O)[nH]c(=O)n1	x	x	-1.4	x
Cc1ccc(-c2cc(C(=O)NC3=NCCS3)c3cc(Br)ccc3n2)o1	51.7*[fluorescence artefact?]	25.4	-24.2	280.9*[fluorescence artefact?]
O=C(O)c1cccc2cccc(-c3cccc4cccc(C(=O)O)c34)c12	x	x	66.6*	x
CCCn1c(NCc2ccco2)nc2c1c(=O)n(C)c(=O)n2C	63.7*[fluorescence artefact?]	52.9*[fluorescence artefact?]	6.7	96.1
SMILES	ERa SRC1 inh	ERb SRC1 inh	Smad3 inh	ERa coact pot
O=C(CCNS(=O)(=O)c1cccs1)NCc1ccccc1	5.1	4.8	9.7	79.0
O=C(Nc1cccnc1)c1cc(-c2ccc3c(c2)OCO3)on1	28.7	17.0	7.7	404.8*
CSc1nc(NCc2ccco2)c2ccccc2n1	54.5*	3.6	41.1	98.1
Cc1cc(OCC(=O)Nc2ccc3oc(-c4ccncc4)nc3c2)ccc1Cl	46.8	35.9	-12.2	203.8*[fluorescence artefact?]
CC(C)C(=O)C(C)(C)CCc1ccccn1	x	x	3.1	x
COc1ccc(-c2coc3c(CN4CCCCC4)c(O)c(CN4CCCCC4)c(O)c3c2=O)cc1	66.9*[fluorescence artefact?]	35.3	3.6	78.8
O=C(Cc1sc(-c2ccccc2Cl)nc1-c1ccccc1)Nc1ccc(F)cc1	-5.0	-0.5	-16.2	136.1

Bioassay records as filed in PubChem.
